Test results reported in PubChem BioAssay (NCI).
Compounds without any hit were thinned out: in the full panel of roughly 83,000, 20% have a hit.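 Note: values are percent growth. 100 is the growth of untreated cells, values between 100 and 0 indicate rising inhibition; between -100 and 0 indicates cell death.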 Activity calls are given as the source filed them. How the source made its calls: active means growth percent below 10; inactive means the rest.

Key:
Test in all cases: NCI-60 one-dose screen, 48 h (100 = growth as untreated, 0 = no growth, -100 = all killed)
Settings in all cases: 10 µM unless noted
HCT-15 colon = test system: HCT-15 colon
HT29 colon = test system: HT29 colon
SNB-75 CNS = test system: SNB-75 CNS
SNB-19 CNS = test system: SNB-19 CNS
U251 CNS = test system: U251 CNS
PC-3 prostate = test system: PC-3 prostate
UACC-62 melanoma = test system: UACC-62 melanoma
LOX IMVI melanoma = test system: LOX IMVI melanoma
SK-MEL-28 melanoma = test system: SK-MEL-28 melanoma
SK-MEL-5 melanoma = test system: SK-MEL-5 melanoma

Measured: growth

N#CC1=C(c2ccc(Cl)cc2)Nc2c(c(-c3ccc(Cl)cc3)nn2-c2ccccc2)C12C(=O)Nc1ccc(Cl)cc12 (configuration not stated)
inactive: HCT-15 colon 18.4% | HT29 colon 32.4% | SNB-75 CNS 19% | SNB-19 CNS 24.4% | U251 CNS 25.3% | PC-3 prostate 21.5% | UACC-62 melanoma 54.6% | LOX IMVI melanoma 41.5% | SK-MEL-28 melanoma 79.6%

O=C(NNC(=O)c1ccc(-n2cc(-c3ccccc3)nn2)cc1)Nc1ccccc1
inactive: HCT-15 colon 103% | HT29 colon 118% | SNB-75 CNS 97.2% | SNB-19 CNS 90.1% | U251 CNS 96.5% | PC-3 prostate 99.8% | UACC-62 melanoma 97.9% | LOX IMVI melanoma 97.1% | SK-MEL-28 melanoma 109%

COc1ccc(-c2csc(NC(=O)CSc3nc(-c4ccccc4)cc(=O)[nH]3)n2)cc1
inactive: HCT-15 colon 70.9% | HT29 colon 85.9% | SNB-75 CNS 82.3% | SNB-19 CNS 70.1% | U251 CNS 79.7% | PC-3 prostate 66.5% | UACC-62 melanoma 58.7% | LOX IMVI melanoma 66% | SK-MEL-28 melanoma 90.6%

Cc1nc2c(=O)[nH]c(SCC(=O)Nc3cccc(F)c3)nc2[nH]c1=O
inactive: HCT-15 colon 102% | HT29 colon 107% | SNB-75 CNS 93.6% | SNB-19 CNS 102% | U251 CNS 106% | PC-3 prostate 102% | UACC-62 melanoma 98.9% | LOX IMVI melanoma 101% | SK-MEL-28 melanoma 107%

CN1C(=O)N(C)C2Nn3c(s/c(=C\c4ccc(C(F)(F)F)cc4)c3=O)=NC21 (configuration not stated)
inactive: HCT-15 colon 93.9% | HT29 colon 109% | SNB-75 CNS 82.2% | SNB-19 CNS 95.2% | U251 CNS 93.2% | PC-3 prostate 104% | UACC-62 melanoma 89.7% | LOX IMVI melanoma 95.7% | SK-MEL-28 melanoma 103%

O=C1Nc2ccc(I)cc2C1=O
inactive: HCT-15 colon 101% | HT29 colon 93.8% | SNB-75 CNS 79.8% | SNB-19 CNS 98.3% | U251 CNS 93.8% | PC-3 prostate 86.7% | UACC-62 melanoma 92.3% | LOX IMVI melanoma 75.8% | SK-MEL-28 melanoma 104%

Oc1ccc(CCn2c(O)c(/C=C3\CN=c4ccccc4=N3)sc2=S)cc1
inactive: HCT-15 colon 35.2% | HT29 colon 62% | SNB-75 CNS 23.2% | SNB-19 CNS 82.2% | U251 CNS 80.3% | PC-3 prostate 60.2% | UACC-62 melanoma 58% | LOX IMVI melanoma 10.2% | SK-MEL-28 melanoma 77.5%

Oc1c(Cl)cc(Cl)cc1/C=N/Nc1nnc(N/N=C/c2cc(Cl)cc(Cl)c2O)c2ccccc12
active: LOX IMVI melanoma -52.3%
inactive: HCT-15 colon 20.6% | HT29 colon 23.7% | SNB-75 CNS 13% | SNB-19 CNS 12.8% | U251 CNS 21% | PC-3 prostate 16.3% | UACC-62 melanoma 13.2% | SK-MEL-28 melanoma 22.9%

COc1cc(-c2nc3cc(Cl)c(Cl)cc3[nH]2)ccc1OCC(=O)N=Nc1c(O)[nH]c2ccc([N+](=O)[O-])cc12
inactive: HCT-15 colon 103% | HT29 colon 110% | SNB-75 CNS 92.7% | SNB-19 CNS 43.9% | U251 CNS 22% | PC-3 prostate 56.5% | UACC-62 melanoma 95.2% | LOX IMVI melanoma 78.7% | SK-MEL-28 melanoma 82%

O=S(=O)(NCCCNc1nccc(-c2c(-c3ccc(F)c(O)c3)nc3occn23)n1)c1ccccc1
inactive: HCT-15 colon 103% | HT29 colon 73.6% | SNB-75 CNS 96.8% | SNB-19 CNS 113% | U251 CNS 99.7% | PC-3 prostate 79.1% | UACC-62 melanoma 10.7% | LOX IMVI melanoma 39.6% | SK-MEL-28 melanoma 24.7%

O=C1C(Cl)=C(Nc2ccc(O)cc2)C(=O)N1Cc1ccc(Cl)cc1
inactive: HCT-15 colon 19.7% | HT29 colon 11% | SNB-75 CNS 59% | SNB-19 CNS 69.5% | U251 CNS 47.1% | PC-3 prostate 45.9% | SK-MEL-5 melanoma 50.7% | UACC-62 melanoma 65.3% | SK-MEL-28 melanoma 61.6%

CC(C)=CCC[C@](C)(O)[C@H]1CC[C@]2(C)[C@@H]1CC[C@@H]1[C@@]3(C)Cc4nccnc4C(C)(C)[C@@H]3CC[C@]12C
inactive: HCT-15 colon 70.4% | HT29 colon 42% | SNB-75 CNS 91.6% | SNB-19 CNS 94% | U251 CNS 78.2% | PC-3 prostate 44.6% | SK-MEL-5 melanoma 65.8% | UACC-62 melanoma 66.9% | SK-MEL-28 melanoma 95.6%

CC(C)(C)[Si](C)(C)O[C@H]1C(=O)C=CN2CC=C[C@@H]12
inactive: HCT-15 colon 104% [100 µM] | HT29 colon 106% [100 µM] | SNB-75 CNS 91% [100 µM] | SNB-19 CNS 89.1% [100 µM] | U251 CNS 98.5% [100 µM] | PC-3 prostate 91.9% [100 µM] | SK-MEL-5 melanoma 106% [100 µM] | UACC-62 melanoma 85.3% [100 µM] | SK-MEL-28 melanoma 117% [100 µM]

CCOC(=O)c1c(NC(=O)c2ccc(C(C)C)cc2)sc2c(CN(C)C)c(O)ccc12
active: HCT-15 colon -49.2% | U251 CNS 6.18% | LOX IMVI melanoma -83.3% | SK-MEL-28 melanoma -14.9%
inactive: HT29 colon 27% | SNB-75 CNS 98.5% | SNB-19 CNS 57.8% | PC-3 prostate 96.1% | UACC-62 melanoma 53.8%

CCN1C(=O)N(CC)C2C1NN=c1s/c(=C\c3cccc([N+](=O)[O-])c3)c(=O)n12 (configuration not stated)
inactive: HCT-15 colon 11.6% | SNB-75 CNS 22% | SNB-19 CNS 31.5% | U251 CNS 13.7% | PC-3 prostate 33.7% | UACC-62 melanoma 32.5% | LOX IMVI melanoma 16.7% | SK-MEL-28 melanoma 61.4%
active: HT29 colon 5.6%

Cc1cc(=O)[nH]c2c(C#N)cnn12
inactive: HCT-15 colon 107% | HT29 colon 104% | SNB-75 CNS 100% | SNB-19 CNS 98.1% | U251 CNS 102% | PC-3 prostate 107% | UACC-62 melanoma 90.7% | LOX IMVI melanoma 101% | SK-MEL-28 melanoma 105%

CCn1cc(C(=O)N/N=C/c2cccs2)c(=O)c2cc(F)c(N3CCNC(C)C3)c(F)c21 (configuration not stated)
active: HT29 colon -76.7% | LOX IMVI melanoma -84.1%
inactive: HCT-15 colon 25% | SNB-75 CNS 88.5% | SNB-19 CNS 73% | U251 CNS 53.3% | PC-3 prostate 76.3% | UACC-62 melanoma 96.5% | SK-MEL-28 melanoma 89.9%

CC(C)n1cnc2c(=S)nc[nH]c21
inactive: HCT-15 colon 102% | HT29 colon 118% | SNB-75 CNS 117% | SNB-19 CNS 107% | U251 CNS 98.9% | PC-3 prostate 98.7% | SK-MEL-5 melanoma 103% | UACC-62 melanoma 110% | SK-MEL-28 melanoma 131%

CCOC(=O)C1=C(NC)OCC1=O
inactive: HCT-15 colon 111% | HT29 colon 99.6% | SNB-75 CNS 99.1% | SNB-19 CNS 109% | U251 CNS 96.5% | PC-3 prostate 85.7% | SK-MEL-5 melanoma 93.4% | UACC-62 melanoma 103% | SK-MEL-28 melanoma 110%

O=C(CCCCC1CCSS1)Nc1ncnc2n[nH]c(-c3ccc(Oc4ccccc4)cc3)c12 (configuration not stated)
active: LOX IMVI melanoma 5.87%
inactive: HCT-15 colon 95.8% | HT29 colon 88.3% | SNB-75 CNS 135% | SNB-19 CNS 114% | U251 CNS 106% | PC-3 prostate 90.2% | UACC-62 melanoma 70.4% | SK-MEL-28 melanoma 47%

COc1cc(CNS(=O)(=O)c2ccc(C)cc2)ccc1OCc1cn(-c2ccc(F)cc2)nn1
inactive: HCT-15 colon 92.5% | HT29 colon 85.1% | SNB-75 CNS 81% | SNB-19 CNS 102% | U251 CNS 97.3% | PC-3 prostate 83.6% | UACC-62 melanoma 71.8% | LOX IMVI melanoma 102% | SK-MEL-28 melanoma 87.9%

Cn1ccnc1C(=O)C(=O)Nc1ccc(CC(=O)Nc2ccccc2)cc1
inactive: HCT-15 colon 96.9% | HT29 colon 107% | SNB-75 CNS 92.2% | SNB-19 CNS 96.5% | U251 CNS 108% | PC-3 prostate 107% | UACC-62 melanoma 95.5% | LOX IMVI melanoma 100% | SK-MEL-28 melanoma 107%

CCN(CC)c1nc(SCc2ccccc2Cl)ncc1C
inactive: HCT-15 colon 96.4% | HT29 colon 107% | SNB-75 CNS 97.8% | SNB-19 CNS 96.4% | U251 CNS 92.6% | PC-3 prostate 89.9% | UACC-62 melanoma 81.2% | LOX IMVI melanoma 95.9% | SK-MEL-28 melanoma 118%

C=C1C(=O)O[C@H]2[C@H]1CC/C(COC(=O)NCc1ccc(Cn3c(=O)sn(CCI)c3=O)cc1)=C\CC[C@@]1(C)O[C@@H]21
inactive: HCT-15 colon 41.1% | HT29 colon 39.8% | SNB-75 CNS 81.2% | SNB-19 CNS 97.2% | U251 CNS 73.3% | PC-3 prostate 75.6% | UACC-62 melanoma 65.4% | LOX IMVI melanoma 35.1% | SK-MEL-28 melanoma 55.5%

O=C(Nn1c2c(sc1=Nc1ccccc1)C(=O)c1ccccc1C2=O)c1cc2ccc1CCc1ccc(cc1)CC2
inactive: HCT-15 colon 51.3% | HT29 colon 91.8% | SNB-75 CNS 36.3% | SNB-19 CNS 60.7% | U251 CNS 82.6% | PC-3 prostate 66.3% | UACC-62 melanoma 70.8% | LOX IMVI melanoma 62.2% | SK-MEL-28 melanoma 92.4%

O=C(CSc1nnc2n1S(=O)(=O)c1ccccc1N2c1ccccc1)Nc1nc2ccc(F)cc2s1
inactive: HCT-15 colon 104% | HT29 colon 104% | SNB-75 CNS 85.5% | SNB-19 CNS 99.6% | U251 CNS 103% | PC-3 prostate 89.5% | UACC-62 melanoma 81.2% | LOX IMVI melanoma 85.8% | SK-MEL-28 melanoma 117%

CC(=O)[C@@H]1CCC=C2CC[C@]3(C)[C@@H](CC[C@@H]4[C@@]5(C)CCCNC(C)(C)[C@@H]5CC[C@]43C)[C@H]21
active: HCT-15 colon -89% | HT29 colon -83.7% | SNB-19 CNS -77.2% | U251 CNS -98.8% | PC-3 prostate -21.4% | UACC-62 melanoma -79% | LOX IMVI melanoma -99.5% | SK-MEL-28 melanoma -42.3%
inactive: SNB-75 CNS 23.5%

CC(=O)n1nc(C(=O)OC(C)C)c2cc(C)c(C)cc21
inactive: HCT-15 colon 90.9% | HT29 colon 97.8% | SNB-75 CNS 80.7% | SNB-19 CNS 98.5% | PC-3 prostate 74.2% | SK-MEL-5 melanoma 92% | UACC-62 melanoma 97.6% | LOX IMVI melanoma 97% | SK-MEL-28 melanoma 114%
